Our source for the outcome and AC50 values is PubChem BioAssay (EPA / NIEHS).

The nature of experiment [1]: ATG_M_06_TRANS: Attagene TRANS-FACTORIAL HepG2 Assay for M06 Transcription Factor (Internal Marker) (AID 2282983; active means hit-call score of the fitted dose curve at least 0.9, where 1 is the maximum). The note with it: HepG2 Attagene TRANS M06 internal marker reporter. Summed up: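 Human liver HepG2 cells bearing transiently transfected chimeric NR-GAL4 reporter units were treated with chemicals for 24 h. Total RNA was reverse-transcribed, reporter sequences amplified and labelled, then quantified by capillary electrophoresis. Activity was fitted upward relative to DMSO.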

Experiment [2] deals with Nuclear receptor subfamily 4 group A member 2 (Homo sapiens) (UniProt P43354). Kind of experiment: ATG_NURR1_TRANS: Attagene TRANS-FACTORIAL HepG2 Assay for human Nuclear Receptor Related Protein 1 (NURR1) (AID 2282985; active means hit-call score of the fitted dose curve at least 0.9, where 1 is the maximum). The note with it: HepG2 Attagene TRANS reporter, mRNA readout. Summed up:
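Chimeric NR-Gal4 fusion activity measured in HepG2 after 24 h treatment. Reporter transcripts detected by RT-PCR and capillary electrophoresis fluorescence; positive-direction curve fitting against DMSO.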

Experiment [3] deals with Transcriptional activator Myb (Homo sapiens) (UniProt P10242). Kind of experiment: ATG_Myb_CIS: Attagene CIS-FACTORIAL HepG2 Assay for human Myeloblastosis (Myb) Proto-Oncogene Transcription Factor (AID 2282986). The settings on record: HepG2 Attagene CIS-FACTORIAL Myb reporter transcription; actives raise or lower the signal. Summed up:
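Transiently transfected HepG2 cells carrying a multiplexed cis-promoter reporter set report endogenous Myb activity after 24 h compound exposure. Reporter mRNA is read by RT-PCR with capillary electrophoresis of fluorescent products, fitted bidirectionally against DMSO.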

The target of experiment [4] is Nuclear respiratory factor 1 (Homo sapiens) (UniProt Q16656). Kind of experiment: ATG_NRF1_CIS: Attagene CIS-FACTORIAL HepG2 Assay for human Nuclear Respiratory Factor 1 (NRF1) Orphan Gene (AID 2282987). The note with it: HepG2 NRF1 cis-element reporter, Attagene multiplex; actives raise or lower the signal. The method, boiled down: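 HepG2 cells transiently transfected with multiple cis-regulated reporter units, exposed 24 h. Reporter mRNAs measured by RT-PCR, fluorescent labelling, HpaI digestion and capillary electrophoresis; bidirectional fitting against DMSO.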

Experiment [5] can be described thus: ATG_NFI_CIS: Attagene CIS-FACTORIAL HepG2 Assay for human Nuclear Factor I (NFI) (AID 2282989). The settings on record: HepG2 cis-regulatory reporter, NFI response element transcription; actives raise or lower the signal. Summed up: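 Transfected HepG2 liver cells, exposed 24 h, supplied total RNA for oligo(dT) reverse transcription and reporter-specific PCR. Labelled, HpaI-cut fragments were sized by capillary electrophoresis; DMSO set the baseline for bidirectional fitting.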

The target of experiment [6] is Myc proto-oncogene protein (Homo sapiens) (UniProt P01106). The experiment can be described thus: ATG_Myc_CIS: Attagene CIS-FACTORIAL HepG2 Assay for human Myelocytomatosis (Myc) Proto-Oncogene Transcription Factor (AID 2282990). The settings on record: HepG2, Attagene cis-reporter transcription factor activity; actives raise or lower the signal. The method, boiled down:
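Multiplexed cis-reporter transcription in HepG2 cells after 24 h chemical treatment. Reporter mRNA measured by RT-PCR and capillary electrophoresis fluorescence; activity fitted bidirectionally against DMSO control.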

The nature of experiment [7]: ATG_NRF2_ARE_CIS: Attagene CIS-FACTORIAL HepG2 Assay for human Nuclear Factor Erythroid 2 Related Factor 2 (NFR2) response to Antioxidant Response Elements (ARE) (AID 2282992). The note with it: HepG2 Attagene ARE/NRF2 reporter, transcription factor activity; actives raise or lower the signal. Summed up: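 Readout: reporter mRNA quantified by RT-PCR plus FAM-labelled primer extension, HpaI digestion and capillary electrophoresis, 24 h after dosing transfected HepG2 cells. Gain or loss of signal is fitted bidirectionally against DMSO baseline.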

For experiment [8], the target named is Cellular tumor antigen p53 (Homo sapiens) (UniProt P04637). Kind of experiment: ATG_p53_CIS: Attagene CIS-FACTORIAL HepG2 Assay for human p53 Transcription Factor (AID 2282994). The note with it: HepG2 p53 cis-element reporter, Attagene mRNA; actives raise or lower the signal. Summed up:
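Read-out: reporter mRNA by RT-PCR plus capillary electrophoresis with fluorescence detection. Human HepG2 liver cells carried transfected multi-reporter cis-element constructs, dosed 24 h. Gain or loss of signal fitted bidirectionally against DMSO control.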

The nature of experiment [9]: BSK_3C_TissueFactor: BioMAP Diversity Plus: 3C Assay for Tissue Factor Biomarker Activity (AID 2282997). The note with it: BioMAP 3C HUVEC, tissue factor biomarker readout; actives raise or lower the signal. The method, boiled down: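 Cells used were primary human umbilical vein endothelial cells. They were dosed with chemical, and after 24 h Tissue Factor was quantified by ELISA. Curves were fitted bidirectionally with DMSO as baseline.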

Experiment [10] is described as follows: BSK_3C_uPAR: BioMAP Diversity Plus: 3C Assay for Urokinase-type plasminogen activator receptor (uPAR) Biomarker Activity (AID 2282998). The settings on record: BioMAP 3C HUVEC, uPAR biomarker ELISA; actives raise or lower the signal. Summed up:
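In this endothelial cell-based assay, human umbilical vein primary cells were treated with chemicals and harvested at 24 h. uPAR was quantified using ELISA, with gains or losses fitted relative to DMSO controls.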

The nature of experiment [11]: BSK_4H_Eotaxin3: BioMAP Diversity Plus: 4H Assay for Eotaxin 3 Biomarker Activity (AID 2283000).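 On outcome: CCL26 protein level quantified by ELISA in parallel with SRB cytotoxicity check.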 The settings on record: primary human endothelial cells (HUVEC); actives raise or lower the signal. The method, boiled down: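 Endothelial primary cells (human umbilical vein) exposed to compound for 24 h. ELISA detection of Eotaxin-3.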
For experiment [12], the target named is human Peroxisome Proliferator-activated Receptor delta (PPARd), PPARD (gene 5467) (UniProt Q03181). The experiment can be described thus: ATG_PPARd_TRANS: Attagene TRANS-FACTORIAL HepG2 Assay for human Peroxisome Proliferator-activated Receptor delta (PPARd) (AID 2283002; active means hit-call score of the fitted dose curve at least 0.9, where 1 is the maximum). Summed up: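 Multiplexed trans-activation format: HepG2 liver cells expressing exogenous NR-Gal4 chimeras and GAL4-UAS reporters were exposed for 24 h. Reporter mRNA was detected by RT-PCR with capillary electrophoresis fluorescence; activity fitted as gain of signal relative to DMSO.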

Experiment [13] can be described thus: ATG_NF_kB_CIS: Attagene CIS-FACTORIAL HepG2 Assay for human Nuclear Factor Kappa B (NF-kB) (AID 2282991). The settings on record: HepG2 Attagene cis-factorial NF-kB reporter mRNA; actives raise or lower the signal. Summed up: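 HepG2 cells transfected with cis-promoter-driven reporter units, so endogenous transcription factor activity is measured. Reporter mRNA quantified 24 h after dosing by RT-PCR and capillary electrophoresis, with bidirectional fitting against DMSO.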

Experiment [14] can be described thus: ATG_M_32_TRANS: Attagene TRANS-FACTORIAL HepG2 Assay for M32 Transcription Factor (Internal Marker) (AID 2282984; active means hit-call score of the fitted dose curve at least 0.9, where 1 is the maximum;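 further: transcript level of a background control reporter unit measured by RT-PCR and capillary electrophoresis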). The note with it: HepG2 Attagene TRANS M32 internal marker reporter. The method, boiled down: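 After 24 h dosing of transfected HepG2 cells, total RNA was reverse-transcribed, reporter sequences PCR-amplified, 6-FAM labelled by primer extension and HpaI-digested before capillary electrophoresis. Signal increase over DMSO was fitted.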

Experiment [15] is described as follows: ATG_Oct_MLP_CIS: Attagene CIS-FACTORIAL HepG2 Assay for human Octamer-Binding Transcription Factor (Oct) (AID 2282993). The note with it: HepG2 Attagene cis-factorial Oct reporter, mRNA; actives raise or lower the signal. The method, boiled down:
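Using HepG2 cells bearing transfected cis-reporter constructs, mRNA induction was read after 24 h by fluorescent RT-PCR and capillary electrophoresis, with DMSO defining baseline for gain- or loss-of-signal fits.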

Experiment [16] concerns the target human Peroxisome Proliferator-activated Receptor alpha (PPARa), PPARA (gene 5465) (UniProt Q07869). Kind of experiment: ATG_PPARa_TRANS: Attagene TRANS-FACTORIAL HepG2 Assay for human Peroxisome Proliferator-activated Receptor alpha (PPARa) (AID 2283001; active means hit-call score of the fitted dose curve at least 0.9, where 1 is the maximum). Summed up: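 Cells (HepG2) are transfected with multiple reporter transcription units, exposed to chemical for 24 h, then total RNA is reverse-transcribed and amplified. Labelled products are quantified by capillary electrophoresis; induction is referenced to DMSO.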

Read-out in experiment [17]: Intercellular Adhesion Molecule 1 (ICAM1), ICAM1 (gene 3383)
The experiment can be described thus: BSK_3C_ICAM1: BioMAP Diversity Plus: 3C Assay for Intercellular Adhesion Molecule 1 (ICAM1) Biomarker Activity (AID 2283003). The note with it: primary human endothelial cells (HUVEC); actives raise or lower the signal. Summed up:
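ELISA readout of ICAM1 in human umbilical vein endothelial cells in the 3C system, taken 24 h post-dose. Gain or loss of signal versus DMSO was fitted in both directions, with SRB total-protein staining run in parallel.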

Records with an inconclusive call do not appear. Activity calls are given as the source filed them. How the source made its calls, unless noted: active means hit-call score of the fitted dose curve at least 0.9, where 1 is the maximum; inactive means score below 0.9.

Chain of human Peroxisome Proliferator-activated Receptor delta (PPARd), PPARD (gene 5467) (Q03181 whole entry, looked up, the tested form may be a part): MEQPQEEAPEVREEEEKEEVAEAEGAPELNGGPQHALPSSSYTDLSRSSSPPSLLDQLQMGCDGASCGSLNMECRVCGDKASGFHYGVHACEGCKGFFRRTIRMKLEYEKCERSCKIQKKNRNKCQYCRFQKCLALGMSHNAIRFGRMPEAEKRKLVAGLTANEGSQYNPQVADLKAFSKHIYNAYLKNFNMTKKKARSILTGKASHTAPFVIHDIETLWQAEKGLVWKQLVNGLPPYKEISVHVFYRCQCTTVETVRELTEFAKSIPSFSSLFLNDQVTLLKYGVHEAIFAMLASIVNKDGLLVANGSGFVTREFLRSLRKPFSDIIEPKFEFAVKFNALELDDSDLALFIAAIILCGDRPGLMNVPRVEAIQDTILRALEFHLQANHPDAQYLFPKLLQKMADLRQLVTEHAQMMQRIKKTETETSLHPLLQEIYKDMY
Chain of Nuclear receptor subfamily 4 group A member 2 (Homo sapiens) (P43354 whole entry, looked up, the tested form may be a part): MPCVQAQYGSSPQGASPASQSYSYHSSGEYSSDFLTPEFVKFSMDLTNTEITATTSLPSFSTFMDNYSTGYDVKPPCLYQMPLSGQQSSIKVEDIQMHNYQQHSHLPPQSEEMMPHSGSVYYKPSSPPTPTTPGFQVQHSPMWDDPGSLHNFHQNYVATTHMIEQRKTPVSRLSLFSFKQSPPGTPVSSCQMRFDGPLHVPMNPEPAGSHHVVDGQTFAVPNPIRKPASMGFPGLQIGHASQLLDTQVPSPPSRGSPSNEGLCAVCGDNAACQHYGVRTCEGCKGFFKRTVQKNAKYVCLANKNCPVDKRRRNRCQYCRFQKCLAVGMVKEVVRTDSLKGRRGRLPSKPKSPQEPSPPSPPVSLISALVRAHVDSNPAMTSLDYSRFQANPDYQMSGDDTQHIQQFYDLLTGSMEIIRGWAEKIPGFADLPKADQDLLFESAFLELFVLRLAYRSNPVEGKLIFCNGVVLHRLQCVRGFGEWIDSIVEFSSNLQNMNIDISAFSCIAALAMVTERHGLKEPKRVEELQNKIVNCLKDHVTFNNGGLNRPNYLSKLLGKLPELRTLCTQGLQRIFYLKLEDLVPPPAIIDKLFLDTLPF
Chain of Cellular tumor antigen p53 (Homo sapiens) (P04637 whole entry, looked up): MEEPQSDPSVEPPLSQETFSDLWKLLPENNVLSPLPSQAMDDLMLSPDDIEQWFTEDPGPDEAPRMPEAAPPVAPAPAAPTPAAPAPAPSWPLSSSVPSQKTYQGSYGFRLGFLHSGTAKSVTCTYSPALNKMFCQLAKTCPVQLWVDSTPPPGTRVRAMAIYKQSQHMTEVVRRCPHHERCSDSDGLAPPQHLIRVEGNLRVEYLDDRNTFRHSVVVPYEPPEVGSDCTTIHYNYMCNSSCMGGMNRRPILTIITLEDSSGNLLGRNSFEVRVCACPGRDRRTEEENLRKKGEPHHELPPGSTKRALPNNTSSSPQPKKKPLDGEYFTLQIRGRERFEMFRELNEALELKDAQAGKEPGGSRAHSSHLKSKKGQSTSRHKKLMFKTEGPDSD
Chain of Transcriptional activator Myb (Homo sapiens) (P10242 whole entry, looked up): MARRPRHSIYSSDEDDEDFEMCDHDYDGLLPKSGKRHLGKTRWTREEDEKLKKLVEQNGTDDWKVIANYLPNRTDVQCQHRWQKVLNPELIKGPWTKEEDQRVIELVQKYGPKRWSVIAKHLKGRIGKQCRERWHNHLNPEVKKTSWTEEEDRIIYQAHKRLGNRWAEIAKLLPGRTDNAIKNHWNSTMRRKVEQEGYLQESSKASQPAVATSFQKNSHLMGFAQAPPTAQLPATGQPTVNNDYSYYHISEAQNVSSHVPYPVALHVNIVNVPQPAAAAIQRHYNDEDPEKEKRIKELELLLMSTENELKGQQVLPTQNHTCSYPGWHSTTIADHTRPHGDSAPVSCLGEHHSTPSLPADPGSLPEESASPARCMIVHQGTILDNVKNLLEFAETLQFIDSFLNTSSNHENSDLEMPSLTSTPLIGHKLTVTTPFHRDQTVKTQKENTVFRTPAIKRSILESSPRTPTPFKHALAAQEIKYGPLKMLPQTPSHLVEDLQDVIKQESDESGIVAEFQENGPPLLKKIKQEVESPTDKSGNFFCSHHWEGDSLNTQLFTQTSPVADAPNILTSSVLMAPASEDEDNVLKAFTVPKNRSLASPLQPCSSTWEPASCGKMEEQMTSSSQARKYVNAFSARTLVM
Chain of Myc proto-oncogene protein (Homo sapiens) (P01106 whole entry, looked up): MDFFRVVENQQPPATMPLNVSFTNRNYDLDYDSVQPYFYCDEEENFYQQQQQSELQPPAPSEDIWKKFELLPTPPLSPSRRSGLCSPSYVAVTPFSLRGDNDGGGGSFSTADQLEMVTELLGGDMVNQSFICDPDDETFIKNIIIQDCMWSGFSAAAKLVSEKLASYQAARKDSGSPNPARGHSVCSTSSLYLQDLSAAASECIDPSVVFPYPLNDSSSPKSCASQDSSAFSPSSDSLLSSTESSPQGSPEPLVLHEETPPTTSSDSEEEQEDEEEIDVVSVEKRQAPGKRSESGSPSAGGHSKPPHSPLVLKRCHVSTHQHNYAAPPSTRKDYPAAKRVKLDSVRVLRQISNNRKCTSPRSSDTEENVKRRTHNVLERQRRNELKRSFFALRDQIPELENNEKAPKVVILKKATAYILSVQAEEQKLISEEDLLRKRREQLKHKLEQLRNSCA
Chain of Nuclear respiratory factor 1 (Homo sapiens) (Q16656 whole entry, looked up): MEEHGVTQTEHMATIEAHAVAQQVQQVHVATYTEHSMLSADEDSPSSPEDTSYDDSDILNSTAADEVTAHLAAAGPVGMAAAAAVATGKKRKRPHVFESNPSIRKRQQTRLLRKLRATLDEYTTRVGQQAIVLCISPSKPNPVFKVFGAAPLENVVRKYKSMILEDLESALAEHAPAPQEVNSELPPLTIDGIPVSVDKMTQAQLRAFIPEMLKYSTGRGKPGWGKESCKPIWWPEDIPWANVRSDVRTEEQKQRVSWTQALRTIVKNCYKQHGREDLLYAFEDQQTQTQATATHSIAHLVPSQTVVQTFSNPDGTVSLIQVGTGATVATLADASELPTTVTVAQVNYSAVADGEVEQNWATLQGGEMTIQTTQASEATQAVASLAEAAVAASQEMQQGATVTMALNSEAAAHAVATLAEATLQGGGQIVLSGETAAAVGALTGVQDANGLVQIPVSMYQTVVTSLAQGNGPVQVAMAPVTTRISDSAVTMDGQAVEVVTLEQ
Chain of human Peroxisome Proliferator-activated Receptor alpha (PPARa), PPARA (gene 5465) (Q07869 whole entry, looked up): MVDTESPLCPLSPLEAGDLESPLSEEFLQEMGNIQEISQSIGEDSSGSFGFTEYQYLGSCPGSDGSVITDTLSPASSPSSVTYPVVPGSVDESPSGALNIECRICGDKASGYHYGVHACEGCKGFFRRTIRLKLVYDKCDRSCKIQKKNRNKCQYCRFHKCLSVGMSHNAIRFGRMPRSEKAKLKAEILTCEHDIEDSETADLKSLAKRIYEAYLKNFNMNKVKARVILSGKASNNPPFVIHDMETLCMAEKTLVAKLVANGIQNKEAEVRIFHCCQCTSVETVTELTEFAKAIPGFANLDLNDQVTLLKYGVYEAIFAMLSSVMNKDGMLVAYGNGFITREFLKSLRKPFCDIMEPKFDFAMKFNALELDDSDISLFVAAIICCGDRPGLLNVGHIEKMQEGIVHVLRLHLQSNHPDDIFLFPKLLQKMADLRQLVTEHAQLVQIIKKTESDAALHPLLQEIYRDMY

Regarding `ClC1(Cl)C2(Cl)C3(Cl)C4(Cl)C(Cl)(Cl)C5(Cl)C3(Cl)C1(Cl)C5(Cl)C24Cl` (stereo not drawn), the outcome in [1], in experiment [2], in [3], in experiment [4], in experiment [5] and in [6] was inactive. In addition, the compound was called inactive in experiment [7], in experiment [8], in experiment [9], in experiment [10], in experiment [11] and in experiment [12].

On to `CCOP(=S)(OCC)SCCS(=O)(=O)CC`, for which the result in experiment [3], in [4], in [5], in [6], in experiment [13] and in experiment [8] was inactive. The result in experiment [9], in experiment [10] and in [11] was inactive.

For the compound `C[C@]12CC[C@H](O)CC1=CC[C@@H]1[C@@H]2CC[C@]2(C)C(=O)CC[C@@H]12`, the compound was classed as inactive in experiment [1], in [14], in experiment [3], in experiment [4], in experiment [5] and in [6]. The result in experiment [13], in experiment [7], in experiment [15] and in experiment [16] was inactive.

Take `CCOP(=S)(OCC)Oc1ccc(S(C)=O)cc1` (stereo not drawn): the compound was called inactive in [3], in experiment [4], in experiment [5], in experiment [6], in experiment [7] and in experiment [15]. In addition, the outcome in experiment [9], in [10], in experiment [11] and in experiment [12] was inactive.

As for `N#CCc1ccc(Cl)cc1`, the outcome in experiment [1], in experiment [3], in experiment [4], in [5], in [6] and in experiment [13] was inactive. Also, the result in [7], in [15], in experiment [8] and in experiment [12] was inactive.

As for `CC(=O)c1cc(C(C)(C)C)cc2c1CCC2(C)C`, the result in experiment [14], in experiment [3], in experiment [4], in experiment [8] and in experiment [12] was inactive. The half-maximal activity concentration (AC50) is 27.3 µM (active) in [2]; 74.2 µM (active) in experiment [5]; 146 µM (active) in experiment [6]; 156 µM (active) in experiment [13]; 61.7 µM (active) in [7].

In the case of `COP(=S)(OC)Oc1c(Cl)cc(C)cc1Cl`, the compound was classed as inactive in experiment [14], in experiment [2], in experiment [3], in [4], in experiment [5] and in experiment [6]. For the same compound, the outcome in experiment [13], in experiment [15], in experiment [8], in experiment [9], in experiment [10] and in [16] was inactive. Further, the compound was classed as inactive in experiment [12] and in [17]. Further, the AC50 is 29.2 µM (active) in [7] and 5.75 µM (active) in experiment [11].

With `CNC`, the compound was classed as inactive in experiment [14], in experiment [2], in experiment [3], in experiment [4], in experiment [5] and in experiment [6]. The outcome in [13], in experiment [7], in [15], in [8] and in experiment [12] was inactive.
